We go through one molecule from PubChem BioAssay AID2185 (Vanderbilt High Throughput Screening Facility, 2009).

This assay deals with Metabotropic glutamate receptor 4 (Rattus norvegicus) (UniProt P31423). The assay can be described thus: PubChem AID 2185. The following applies: HEK/GIRK cells expressing rat mGluR4, thallium flux PAM; hits give high values.

Potency and affinity values are given separately. A number with no mark means an inactive call. How the calls were made is not given here.

Sequence of Metabotropic glutamate receptor 4 (Rattus norvegicus) (P31423 whole entry, looked up): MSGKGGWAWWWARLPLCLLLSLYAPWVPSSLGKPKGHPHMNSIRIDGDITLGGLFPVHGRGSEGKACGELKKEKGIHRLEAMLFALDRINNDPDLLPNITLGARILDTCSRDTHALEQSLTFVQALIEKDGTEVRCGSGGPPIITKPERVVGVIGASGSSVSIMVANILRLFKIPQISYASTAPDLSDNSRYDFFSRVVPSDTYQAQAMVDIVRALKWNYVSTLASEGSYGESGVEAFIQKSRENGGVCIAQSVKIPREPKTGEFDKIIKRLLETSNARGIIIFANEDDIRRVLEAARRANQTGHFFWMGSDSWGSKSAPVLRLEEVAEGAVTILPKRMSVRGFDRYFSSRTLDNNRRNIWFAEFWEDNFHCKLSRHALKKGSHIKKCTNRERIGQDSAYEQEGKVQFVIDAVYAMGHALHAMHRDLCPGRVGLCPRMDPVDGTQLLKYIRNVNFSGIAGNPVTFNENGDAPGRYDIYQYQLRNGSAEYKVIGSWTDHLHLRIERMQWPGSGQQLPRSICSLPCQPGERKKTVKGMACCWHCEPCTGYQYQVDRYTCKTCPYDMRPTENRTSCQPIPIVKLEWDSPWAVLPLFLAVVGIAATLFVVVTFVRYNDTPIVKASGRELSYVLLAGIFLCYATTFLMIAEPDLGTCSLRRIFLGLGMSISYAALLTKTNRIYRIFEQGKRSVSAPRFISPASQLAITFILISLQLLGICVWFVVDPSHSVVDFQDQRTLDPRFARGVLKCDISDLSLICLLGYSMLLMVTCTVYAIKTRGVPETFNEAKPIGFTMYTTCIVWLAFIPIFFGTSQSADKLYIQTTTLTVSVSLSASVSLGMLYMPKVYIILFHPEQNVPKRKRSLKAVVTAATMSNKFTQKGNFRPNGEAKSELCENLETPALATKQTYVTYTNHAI

Turning to `N#Cc1ccc(NC(=O)c2ccccn2)cc1C(F)(F)F`, the % glutamate max was 26.3%.
